# Source: PubChem BioAssay AID588852 (The Scripps Research Institute Molecular Screening Center, 2011)
# In all, about 360,000 compounds went through this assay and about 4,600 (1.3%) were called active. The full list was thinned out, with actives kept by preference. Unmarked numbers belong to inactive results.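 Rule for the calls: active = percent inhibition above its own plate's cutoff, namely the mean of that plate's compound wells plus 3 SD; inactive = the rest.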
# Target: Muscarinic acetylcholine receptor M1 (Homo sapiens) (UniProt P11229)
# Test: human M1 muscarinic receptor antagonists, primary screen, CHO-K1 cells, Fluo-8 calcium fluorescence, 1536-well (AID 588852);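 note: peak over basal fluorescence ratio during 140 s after agonist addition; 0% = ACh EC80 plus DMSO and 100% = DMSO alone without agonist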
# Details: CHO-K1 hM1, Fluo-8 calcium fluorescence, ACh EC80 antagonist; at 3 µM; stronger effect = higher value
# Sequence of Muscarinic acetylcholine receptor M1 (Homo sapiens) (P11229 whole entry, looked up): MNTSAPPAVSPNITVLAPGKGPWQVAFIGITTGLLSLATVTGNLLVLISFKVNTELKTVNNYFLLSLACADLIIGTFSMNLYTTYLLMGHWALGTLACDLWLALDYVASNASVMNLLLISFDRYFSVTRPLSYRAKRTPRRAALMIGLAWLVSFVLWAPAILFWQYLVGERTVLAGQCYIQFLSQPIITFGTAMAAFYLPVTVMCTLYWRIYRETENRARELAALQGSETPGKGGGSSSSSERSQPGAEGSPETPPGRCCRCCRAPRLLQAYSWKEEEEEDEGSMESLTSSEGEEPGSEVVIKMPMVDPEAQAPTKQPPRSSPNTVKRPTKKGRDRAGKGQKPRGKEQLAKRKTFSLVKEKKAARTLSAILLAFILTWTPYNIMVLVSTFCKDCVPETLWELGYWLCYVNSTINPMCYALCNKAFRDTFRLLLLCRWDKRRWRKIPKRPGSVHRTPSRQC
row,Compound,inhibition
1,COc1ccccc1NC(=S)N1CCN(C(c2ccccc2)c2ccccc2)CC1,53.1% (active)
2,C[C@@H]1CN([C@@H](C)CO)C(=O)c2cc(Br)cnc2O[C@H]1CN(C)Cc1ccc(-c2ccccc2)cc1,-3.44%
3,CC(=O)Nc1ccc(-c2csc(NC(=O)Nc3ccccc3)n2)cc1,38.3% (active)
4,COc1ccccc1NC(=S)N1CCC(NC(=O)C23CC4CC(CC(C4)C2)C3)CC1,-7.97%
5,O=C(CCNc1n[nH]c(=O)[nH]c1=O)N/N=C\c1ccc(Br)cc1,-20%
6,CCC(C)NCCOCCOc1ccc(Br)cc1C (configuration not stated),34.6% (active)
7,CC(C)c1ccc2oc(=O)cc(CN3CCN(Cc4ccccc4)CC3)c2c1,-7.34%
8,COc1ccccc1CNc1nc(Nc2ccccc2Cl)c2sccc2n1,30.1% (active)
9,Cc1nc2c(OCc3cccc(Cl)c3)cccn2c1N(C)CC1CC1,68.1% (active)
10,CC(=O)NC(CC(=O)Nc1cccc(S(=O)(=O)N2CCCC2)c1)c1ccccc1 (configuration not stated),3.34%
11,CC(=O)N1C[C@@H](CO)[C@@H](N(C)C(=O)c2ccco2)C[C@H]1c1ccccc1,30.9%
12,CCn1cc(-c2cc(C(=O)O)on2)c(C)n1,-5.04%
13,CCN(CC(=O)Nc1c(F)cccc1F)C(=O)Cc1cccs1,-16.3%
14,C/C=C/c1ccc(OCCCCN2CCC(C)CC2)c(OC)c1,10.4%
15,O=C(CCCOc1ccc(Cl)cc1Cl)NNC(=O)C1CCC1,-17.9%
16,Cn1c(-c2ccc(C(F)(F)F)cc2)cc2onc(-c3ccccc3)c2c1=O,2.31%
17,O=C(Cc1ccccc1)Nc1c(Cl)ccc2nsnc12,-7.81%
18,CCOC(=O)c1cc2cc(C)ccc2[nH]1,6.42%
19,COc1cccc(NC(=O)CN(C)C(=O)c2cc(Cl)nc3ccccc23)c1,-8.88%
20,COc1ccc(C(=O)Oc2ccc(-c3nnco3)cc2)cc1S(=O)(=O)N1CCOCC1,0.6%
21,CCC(=C/c1sc2ccc3ccccc3c2[n+]1C)/C=C1\Sc2ccc3ccccc3c2N1C,-7.73%
22,Cc1cc(C)cc(NC(=O)C(c2ccccc2)N2CCN(CC(=O)N3CCCC3)CC2)c1 (configuration not stated),3.45%
23,COc1ccc(-c2csc3ncnc(N4CCN(S(=O)(=O)c5ccccc5C#N)CC4)c23)cc1,-2.61%
24,Cc1ccc(N(Cc2cc3ccccc3[nH]c2=O)C(=O)c2cccs2)cc1,-3.76%
25,COc1ccc(C(CCN(Cc2ccc(OC)c(OC)c2)C(=O)CCl)c2ccccc2)cc1 (configuration not stated),-0.77%
26,CC(C)(c1ccccc1)c1ccc(OCCN2CCCC2)cc1,8.05%
27,CC(=O)Nc1cccc(-c2ccnc3c2CC(C)(C(=O)NCc2ccccc2)O3)c1 (configuration not stated),-11.3%
